The values below come from PubChem BioAssay (EPA / NIEHS).

SMILES strings stand for the structures. Active and inactive are the calls of the source. Rule for the calls: active = hit-call score of the fitted dose curve at least 0.9, where 1 is the maximum; inactive = score below 0.9.

Common to all, as to conditions: mRNA level, 48 h; actives raise or lower the signal
Read-out in experiment [1]: DNA damage-inducible transcript 3 (DDIT3), DDIT3 (gene 1649)
The experiment in a line: LTEA_HepaRG_DDIT3: Life Technologies and Expression Analysis (LTEA) Assay for DNA damage-inducible transcript 3 (DDIT3) using HepaRG (AID 2283488). An outline of the steps:
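Eight-point concentration-response (100 uM highest, half-log dilutions) in HepaRG, 48 h, duplicate wells. Endpoint: qRT-PCR mRNA, normalized (ACTB, GAPDH, POLR2A), bidirectional fitting with DMSO as baseline.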

Read-out in experiment [2]: Pro-epidermal growth factor (Homo sapiens) (UniProt P01133)
The experiment in a line: LTEA_HepaRG_EGF: Life Technologies and Expression Analysis (LTEA) Assay for Epidermal growth factor (EGF) using HepaRG (AID 2283489). An outline of the steps: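 qRT-PCR readout of EGF transcript after 48 h chemical exposure of HepaRG cells; eight concentrations from 100 uM down in half-log steps, duplicate wells, 0.5% DMSO vehicle. Bidirectional curve fitting against DMSO baseline.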

Read-out in experiment [3]: Early growth response protein 1 (EGR1) transcription factor, EGR1 (gene 1958)
The experiment in a line: LTEA_HepaRG_EGR1: Life Technologies and Expression Analysis (LTEA) Assay for Early growth response protein 1 (EGR1) transcription factor using HepaRG (AID 2283490). The gist of the method:
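EGR1 expression change in human HepaRG after 48 h chemical exposure, assessed by housekeeping-normalized qRT-PCR; concentration-response up to 100 uM, fitted in both directions against DMSO controls.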

Read-out in experiment [4]: Ezrin (EZR), EZR (gene 7430)
The experiment in a line: LTEA_HepaRG_EZR: Life Technologies and Expression Analysis (LTEA) Assay for Ezrin (EZR) using HepaRG (AID 2283491). The gist of the method:
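Read-out is EZR transcript level by qRT-PCR, normalized to three housekeeping genes and fitted bidirectionally against the DMSO control. Human HepaRG cells received test chemicals for 48 h at eight half-log concentrations up to 100 uM in 0.5% DMSO.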

Read-out in experiment [5]: Cytochrome P450 3A7 (Homo sapiens) (UniProt P24462)
The experiment in a line: LTEA_HepaRG_CYP3A7: Life Technologies and Expression Analysis (LTEA) Assay for CYP3A7 using HepaRG (AID 2283492). An outline of the steps: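 CYP3A7 transcript levels were read by TaqMan qRT-PCR on Fluidigm arrays after 48 h chemical exposure of human HepaRG cells, with housekeeping-gene normalisation. Eight half-log concentrations up to 100 uM in 0.5% DMSO were tested in duplicate.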

Read-out in experiment [6]: CYP3A5 (gene 1577)
The experiment in a line: LTEA_HepaRG_CYP3A5: Life Technologies and Expression Analysis (LTEA) Assay for CYP3A5 using HepaRG (AID 2283493). The gist of the method:
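Readout was CYP3A5 mRNA by qRT-PCR. HepaRG cultures were exposed for 48 h in serum-free induction medium to chemicals at up to 100 uM, and responses were fitted in both directions relative to DMSO vehicle.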

Read-out in experiment [7]: Fatty Acid-Binding Protein 1 (FABP1), FABP1 (gene 2168)
The experiment in a line: LTEA_HepaRG_FABP1: Life Technologies and Expression Analysis (LTEA) Assay for Fatty Acid-Binding Protein 1 (FABP1) using HepaRG (AID 2283494). The gist of the method:
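Values reflect bidirectional concentration-response fitting of FABP1 mRNA change against 0.5% DMSO controls. Human HepaRG cultures received eight half-log doses (top 100 uM) for 48 h; expression quantified by TaqMan qRT-PCR with housekeeping-gene normalization.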

Read-out in experiment [8]: Cytochrome P450 4A22 (Homo sapiens) (UniProt Q5TCH4)
The experiment in a line: LTEA_HepaRG_CYP4A22: Life Technologies and Expression Analysis (LTEA) Assay for Cytochrome P450 4A22 (CYP4A22) using HepaRG (AID 2283495). The gist of the method:
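HepaRG, 48 h post-plating -> serum-free induction medium; dosed 48 h, duplicate, 8 conc. (100 uM top, half-log), 0.5% DMSO. Readout: CYP4A22 mRNA by qRT-PCR, ACTB/GAPDH/POLR2A normalization; gain/loss fit relative to DMSO.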

Read-out in experiment [9]: Cytochrome P450 7A1 (Homo sapiens) (UniProt P22680)
The experiment in a line: LTEA_HepaRG_CYP7A1: Life Technologies and Expression Analysis (LTEA) Assay for Cytochrome P450 7A1 (CYP7A1) using HepaRG (AID 2283496). The gist of the method: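 Using 0.5% DMSO as vehicle and baseline, chemicals were tested in duplicate over an 8-point range from 100 uM on HepaRG cells for 48 h; qRT-PCR signals were normalised to ACTB, GAPDH and POLR2A.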

Read-out in experiment [10]: Glutathione S-Transferase (GSTA2), GSTA2 (gene 2939)
The experiment in a line: LTEA_HepaRG_GSTA2: Life Technologies and Expression Analysis (LTEA) Assay for Glutathione S-Transferase (GSTA2) using HepaRG (AID 2283497). The gist of the method:
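Oxidative-stress marker GSTA2 is quantified by TaqMan qRT-PCR in HepaRG cultures treated 48 h across an eight-point range to 100 uM. Expression is normalized to endogenous controls and compared with 0.5% DMSO vehicle.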

Read-out in experiment [11]: Glutamate-cysteine ligase catalytic (GCLC), GCLC (gene 2729)
The experiment in a line: LTEA_HepaRG_GCLC: Life Technologies and Expression Analysis (LTEA) Assay for Glutamate-cysteine ligase catalytic (GCLC) using HepaRG (AID 2283498). An outline of the steps:
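Oxidative-stress marker GCLC is measured as mRNA change in human HepaRG liver cells after 48 h chemical treatment in 0.5% DMSO, eight concentrations from 100 uM. Activity is fitted bidirectionally against vehicle.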

Read-out in experiment [12]: growth arrest and DNA damage 45 (GADD45G), GADD45G (gene 10912)
The experiment in a line: LTEA_HepaRG_GADD45G: Life Technologies and Expression Analysis (LTEA) Assay for growth arrest and DNA damage 45 (GADD45G) using HepaRG (AID 2283499). An outline of the steps: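 HepaRG, 48 h exposure, top 100 uM, half-log 8-point series, 0.5% DMSO vehicle, duplicates. Readout: GADD45G transcript by qRT-PCR (Fluidigm array), housekeeping-normalised (ACTB/GAPDH/POLR2A). Bidirectional curve fit vs DMSO baseline.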

Read-out in experiment [13]: Glutamate-cysteine ligase regulatory (GCLM), GCLM (gene 2730)
The experiment in a line: LTEA_HepaRG_GCLM: Life Technologies and Expression Analysis (LTEA) Assay for Glutamate-cysteine ligase regulatory (GCLM) using HepaRG (AID 2283500). An outline of the steps: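 In this multiplexed HepaRG gene-expression assay, GCLM mRNA change after 48 h treatment (8 concentrations, max 100 uM) was scored against DMSO by bidirectional curve fitting.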

Read-out in experiment [14]: Heat shock 70 kDa protein 1 (HSPA1A), gene 3303
The experiment in a line: LTEA_HepaRG_HSPA1A: Life Technologies and Expression Analysis (LTEA) Assay for Heat shock 70 kDa protein 1 (HSPA1A) using HepaRG (AID 2283502). An outline of the steps: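 An oxidative-stress marker readout: HepaRG cells treated 48 h in duplicate with an eight-point series (highest 100 uM) had HSPA1A mRNA quantified by TaqMan qRT-PCR. Activity was fitted in both directions using 0.5% DMSO as baseline.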

Read-out in experiment [15]: Hypoxia-inducible factor 1-alpha (Homo sapiens) (UniProt Q16665)
The experiment in a line: LTEA_HepaRG_HIF1A: Life Technologies and Expression Analysis (LTEA) Assay for Hypoxia-inducible factor 1 (HIF1A) Trancription factor using HepaRG (AID 2283503).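 Note: HIF1A transcript by TaqMan qRT-PCR normalized to ACTB GAPDH and POLR2A.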 The gist of the method:
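Gain- or loss-of-signal HIF1A mRNA changes are fitted against a DMSO baseline. HepaRG cultures receive eight concentrations, highest 100 uM, for 48 h in serum-free induction medium with 0.5% DMSO.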

Read-out in experiment [16]: 3-Hydroxy-3-Methylglutaryl-CoA Synthase 2 (HMGCS2), HMGCS2 (gene 3158)
The experiment in a line: LTEA_HepaRG_HMGCS2: Life Technologies and Expression Analysis (LTEA) Assay for 3-Hydroxy-3-Methylglutaryl-CoA Synthase 2 (HMGCS2) using HepaRG (AID 2283504). The gist of the method: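 qRT-PCR read-out of HMGCS2 transcript, normalised to three housekeeping genes, in HepaRG cells after 48 h chemical exposure. Eight-point curves from 100 uM, half-log dilutions, 0.5% DMSO vehicle; gain or loss fitted relative to DMSO baseline.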

Read-out in experiment [17]: Insulin Like Growth Factor 1 (IGF1), IGF1 (gene 3479)
The experiment in a line: LTEA_HepaRG_IGF1: Life Technologies and Expression Analysis (LTEA) Assay for Insulin Like Growth Factor 1 (IGF1) using HepaRG (AID 2283506). The gist of the method:
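Endpoint: IGF1 mRNA change by qRT-PCR, housekeeping-normalized, fitted bidirectionally relative to 0.5% DMSO vehicle. Human HepaRG cells were treated 48 h in serum-free induction medium, eight half-log concentrations topping at 100 uM.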

Read-out in experiment [18]: Intercellular Adhesion Molecule 1 (ICAM1), ICAM1 (gene 3383)
The experiment in a line: LTEA_HepaRG_ICAM1: Life Technologies and Expression Analysis (LTEA) Assay for Intercellular Adhesion Molecule 1 (ICAM1) using HepaRG (AID 2283507). The gist of the method:
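HepaRG, 48 h exposure, 8-pt half-log series from 100 uM, 0.5% DMSO vehicle, duplicates. Readout: TaqMan qRT-PCR mRNA, housekeeping-normalized (ACTB/GAPDH/POLR2A). Bidirectional curve fit vs DMSO baseline.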

Read-out in experiment [19]: Glutathione S-transferase M3 (GSTM3), GSTM3 (gene 2947)
The experiment in a line: LTEA_HepaRG_GSTM3: Life Technologies and Expression Analysis (LTEA) Assay for Glutathione S-transferase M3 (GSTM3) using HepaRG (AID 2283501). An outline of the steps: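 qRT-PCR read-out of GSTM3 transcript, normalized to three housekeeping genes, from human HepaRG cells after 48 h chemical exposure. Eight-point half-log series, top 100 uM, 0.5% DMSO vehicle; gain or loss fitted relative to DMSO baseline.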

Chain of Hypoxia-inducible factor 1-alpha (Homo sapiens) (Q16665 whole entry, looked up): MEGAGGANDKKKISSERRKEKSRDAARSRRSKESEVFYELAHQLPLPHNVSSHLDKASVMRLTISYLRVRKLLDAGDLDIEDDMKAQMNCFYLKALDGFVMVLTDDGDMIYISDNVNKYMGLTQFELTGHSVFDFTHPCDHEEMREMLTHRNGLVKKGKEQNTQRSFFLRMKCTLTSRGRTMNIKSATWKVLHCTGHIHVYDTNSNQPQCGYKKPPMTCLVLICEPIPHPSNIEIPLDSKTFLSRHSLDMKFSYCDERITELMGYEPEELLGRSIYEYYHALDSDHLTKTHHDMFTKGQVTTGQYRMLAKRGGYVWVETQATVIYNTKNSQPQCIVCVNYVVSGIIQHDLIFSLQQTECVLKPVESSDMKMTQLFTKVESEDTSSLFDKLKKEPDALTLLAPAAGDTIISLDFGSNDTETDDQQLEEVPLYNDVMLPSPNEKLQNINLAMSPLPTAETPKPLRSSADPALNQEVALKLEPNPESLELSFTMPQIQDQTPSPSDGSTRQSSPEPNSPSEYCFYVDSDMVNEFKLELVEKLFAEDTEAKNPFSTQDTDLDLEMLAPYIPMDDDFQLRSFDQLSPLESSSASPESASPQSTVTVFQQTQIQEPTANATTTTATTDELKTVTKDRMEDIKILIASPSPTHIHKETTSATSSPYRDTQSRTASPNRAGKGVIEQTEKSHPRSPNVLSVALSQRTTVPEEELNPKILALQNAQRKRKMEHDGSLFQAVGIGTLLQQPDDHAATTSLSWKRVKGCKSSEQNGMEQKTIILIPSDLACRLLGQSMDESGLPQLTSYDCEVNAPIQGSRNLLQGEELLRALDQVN
Chain of Cytochrome P450 3A7 (Homo sapiens) (P24462 whole entry, looked up): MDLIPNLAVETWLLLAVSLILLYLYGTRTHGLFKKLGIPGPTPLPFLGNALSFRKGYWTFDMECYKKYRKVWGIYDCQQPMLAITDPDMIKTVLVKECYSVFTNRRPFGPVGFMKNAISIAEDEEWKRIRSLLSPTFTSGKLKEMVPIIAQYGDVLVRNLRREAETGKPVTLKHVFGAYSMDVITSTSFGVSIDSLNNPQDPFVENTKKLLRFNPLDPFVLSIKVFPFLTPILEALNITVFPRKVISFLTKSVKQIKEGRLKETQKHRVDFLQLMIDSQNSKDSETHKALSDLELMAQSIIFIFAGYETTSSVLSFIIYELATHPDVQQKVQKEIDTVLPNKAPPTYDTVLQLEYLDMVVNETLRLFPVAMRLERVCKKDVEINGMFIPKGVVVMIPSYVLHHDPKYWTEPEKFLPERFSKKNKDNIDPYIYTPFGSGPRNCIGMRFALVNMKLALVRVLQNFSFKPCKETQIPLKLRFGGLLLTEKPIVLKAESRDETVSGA

The AC50 is the concentration giving half of the maximal activity seen. For `N#Cc1ccc(N(CC(N)=O)CC(F)(F)F)cc1C(F)(F)F`, the molecule was classed as inactive in [1], in experiment [2], in experiment [3], in experiment [4], in experiment [5] and in [6]. Further, the result in experiment [8], in experiment [10], in experiment [11], in experiment [12], in experiment [13] and in experiment [14] was inactive. Further, the result in experiment [15], in experiment [16], in [17] and in experiment [18] was inactive. Also, the AC50 in experiment [7] is 2.3 µM (active); in experiment [9], 0.622 µM (active).

For the molecule `Clc1ccc(C(c2ccccc2Cl)C(Cl)(Cl)Cl)cc1` (centres undefined), the AC50 in [1] is 74.6 µM (active); in [3], 11.9 µM (active); in experiment [5], 0.41 µM (active); in experiment [7], 33.9 µM (active); in experiment [9] it was 15.3 µM (active); in [12] it was 90 µM (active). In addition, the results for the AC50 in experiment [14], in experiment [16] and in experiment [17] were 12 µM (active), 50 µM (active) and 31.3 µM (active), respectively. For the same molecule, the outcome in experiment [2], in experiment [4], in [6], in experiment [10], in experiment [11] and in experiment [13] was inactive. The result in [19], in experiment [15] and in experiment [18] was inactive.

As for `CC(C)(O)C(=O)Nc1ccc([N+](=O)[O-])c(C(F)(F)F)c1`, the AC50 in experiment [2] is 0.0411 µM (active); in experiment [3] it was 0.0388 µM (active); in experiment [7], 25 µM (active); in experiment [16] it was 44.8 µM (active); in experiment [17], 0.0443 µM (active); in experiment [18] it was 0.0402 µM (active). For the same molecule, the molecule was classed as inactive in experiment [4], in experiment [5], in experiment [6], in experiment [8], in experiment [9] and in experiment [10]. Also, the call in experiment [11], in [12], in experiment [13], in experiment [19], in [14] and in [15] was inactive.
